About 2,400 (0.67%) of roughly 360,000 compounds were called active.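 Rule for the calls: active = activation above a run cutoff, the mean activation of all tested compounds plus 3 SD (cut at about 14% in these data); inactive = the rest.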 Shown is part of a subset that was picked to be rich in actives.

5-hydroxytryptamine receptor 2A (Mus musculus), sequence (P35363 whole entry, looked up): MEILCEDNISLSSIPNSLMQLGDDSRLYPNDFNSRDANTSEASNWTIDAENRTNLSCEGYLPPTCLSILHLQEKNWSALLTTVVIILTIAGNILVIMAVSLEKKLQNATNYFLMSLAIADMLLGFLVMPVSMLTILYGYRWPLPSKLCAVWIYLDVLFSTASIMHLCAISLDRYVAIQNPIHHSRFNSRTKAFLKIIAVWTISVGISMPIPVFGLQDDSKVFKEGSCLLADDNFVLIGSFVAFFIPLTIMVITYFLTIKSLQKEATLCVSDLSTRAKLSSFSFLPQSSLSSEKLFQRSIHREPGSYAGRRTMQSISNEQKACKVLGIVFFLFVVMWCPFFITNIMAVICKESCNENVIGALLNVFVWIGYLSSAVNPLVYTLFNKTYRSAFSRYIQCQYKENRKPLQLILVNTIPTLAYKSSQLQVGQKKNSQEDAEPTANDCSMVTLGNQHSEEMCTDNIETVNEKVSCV

The assay has as its target 5-hydroxytryptamine receptor 2A (Mus musculus) (UniProt P35363). Nature of the assay: mouse Htr2a agonists via beta-arrestin recruitment, primary screen, cell-based, luminescence (AID 624169).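 Note: 0% = plate median of compound wells and 100% = 30 µM serotonin.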 The settings on record: CHO-K1 mHTR2A beta-arrestin complementation, at 7.6 µM, stronger effect = higher value, percent of 30 µM serotonin response. (Recruitment of arrestin is a read-out of receptor activation apart from second messengers.)
With `COc1ccc(OCCCC(=O)OC(C)C(=O)Nc2ccccc2[N+](=O)[O-])cc1` (centres undefined), the activation is 9.6% (inactive).
In the case of `O=C(NCCCN1CCN(c2ccccc2F)CC1)C1CCC(=O)N1C1CCCCC1` (centres undefined), the activation was 16.5% (active).
For `COCc1cc(=O)oc2cc(NS(=O)(=O)c3ccc(C)cc3)ccc12` the value was 6.31% (inactive); for `CCOC(=O)Cc1cc(=O)[nH]c(=O)[nH]1`, -0.86% (inactive).
The same measure for `O=C(CCCCCn1c(=S)[nH]c2ccsc2c1=O)NC1CCCCC1`: 2.92% (inactive); for `CC(=O)c1c(C)n([O-])c2ccccc2[n+]1=O`: 4.16% (inactive); for `OCC1(Cc2ccccc2)CCN(Cc2cc3ccccc3o2)CC1`: 19.6% (active).
The same measure for `CCCCN1C[C@H](c2ccc(Br)cc2)[C@@H](CC(=O)Nc2ccc(Br)cc2)C1=O`: 5.11% (inactive); for `C=CCn1c(=NC(=O)c2cccs2)sc2cc(NC(C)=O)ccc21`: 23.5% (active); for `Cc1cc(C(=O)OCC(=O)N2C(C)CCCC2C)c2ccccc2n1` (centres undefined): 5% (inactive).
With `C=CCn1c(CCNC(=O)c2cccs2)n[nH]c1=S`, the activation is 4% (inactive).
For `COc1ccc(/C(=N\O)c2nccc3cc(OC)c(OC)cc23)cc1OC` the value was 24.7% (active).
For `CCOC(=O)c1cccc(NC(=O)C2CCCN(S(=O)(=O)c3cnc[nH]3)C2)c1` (centres undefined) the value was 9.95% (inactive); for `COc1ccc(-c2ccc(CN3C(C(C)C)C(=O)N(Cc4cn(CC5CCCCC5)nn4)CCS3(=O)=O)cc2)cn1` (centres undefined), -1.52% (inactive); for `OC(COCCC12CC3CC(CC(C3)C1)C2)CN1CCCCC1` (centres undefined), -6.43% (inactive).
The same measure for `COC(=O)c1cc(N2CCNCC2)nc2ccccc12`: 54.9% (active); for `CCOC(=O)c1cc(-c2sc(NC(=O)c3ccccc3)nc2C)n(CCO)n1`: -1.86% (inactive); for `O=C(NNS(=O)(=O)c1ccccc1C(F)(F)F)c1cc2ncc(C(F)(F)F)cc2s1`: 2.01% (inactive).
In the case of `Cc1ccc(CN2CC(N3CCC(Cc4ccccc4)CC3)CS2(=O)=O)cc1` (centres undefined), the activation was -4.23% (inactive).
The same measure for `Cc1ccc(OCCC(=O)OCC(=O)N2c3ccccc3NC(=O)C2(C)C)cc1`: -2.36% (inactive); for `CC(=O)c1ccc(OCC(=O)N(C)C2CCS(=O)(=O)C2)cc1` (centres undefined): 18.4% (active).
The same measure for `O=C(NCc1ccco1)/C(=C/c1ccco1)NC(=O)c1ccccc1`: 2.71% (inactive).
The same measure for `Nc1c(N(CCO)C(=O)C2CCCCC2)c(=O)[nH]c(=O)n1Cc1ccccc1`: -0.82% (inactive).
On to `CCCOc1ccc(Cc2c(O)nc(N)[nH]c2=O)cc1C`, for which the activation is 2.5% (inactive).
In the case of `COc1ccc(OC)c(C(O)c2ncc(-c3cccc(C(F)(F)F)c3)[nH]2)c1` (centres undefined), the activation was -2.32% (inactive).
Turning to `CCOP(=O)(OCC)C(Nc1ccc([N+](=O)[O-])cc1)c1ccc(Cl)cc1` (centres undefined), the activation is -5.36% (inactive).
As for `C=CCNC(=O)C12CC3CC(C1)CC(C(=O)NCC=C)(C3)C2`, the activation is -0.48% (inactive).
For `Cc1cccc(CN2CCN(C3CN(Cc4ccccc4)S(=O)(=O)C3)CC2)c1` (centres undefined) the value was 20.9% (active).
With `CCNC(=S)N(CCc1c(C)[nH]c2ccc(C)cc12)Cc1ccco1`, the activation was -4.57% (inactive).

Values taken from PubChem BioAssay AID624169 (The Scripps Research Institute Molecular Screening Center, 2012).
